Results filed as inconclusive are left out. Entries that show only a call come without a potency. The source made the active and inactive calls. Calls come from the whole dose curve; as a rule, active = well fitted inhibition curve with a large enough effect; inconclusive = small, poorly fitted or top-dose-only effect; inactive = flat fitted curve, though single readings scatter.
test system: CP201; assay: qHTS profiling for inhibitors of Plasmodium falciparum proliferation (AID 504749); note: nearly all actives have a fitted effect of over 60% in size; conditions: P. falciparum in erythrocytes, SYBR Green DNA, 72 h; series mostly up to 28.7 µM
Summary of the method: (§1)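 In a 72 h erythrocytic culture (37 C, humidified, 5% CO2) at 2.5% hematocrit and 0.3% starting parasitemia, compounds were tested; SYBR Green I in detergent lysis buffer stained parasite DNA overnight.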

Row | SMILES | Potency
1 | CC(C)[C@@H](N)C(=O)O | inactive
2 | C[C@H]1O[C@@H](O[C@H]2[C@@H](O)C[C@H](O[C@H]3[C@@H](O)C[C@H](O[C@H]4CC[C@@]5(C)[C@H](CC[C@@H]6[C@@H]5C[C@@H](O)[C@]5(C)[C@@H](C7=CC(=O)OC7)CC[C@]65O)C4)O[C@@H]3C)O[C@@H]2C)C[C@H](O)[C@@H]1O | inactive
3 | CC(=O)NCCCS(=O)(=O)O | inactive
4 | C=Cc1ccc(S(=O)(=O)O)cc1 | inactive
5 | CO | inactive
6 | O=C1[O][Bi][O]c2ccccc21 | inactive
7 | O=P(O)(O)CP(=O)(O)O | inactive
8 | O=C1c2ccccc2C(=O)C1c1ccc(F)cc1 | inactive
9 | CCOc1ccc(NC(=S)Nc2ccc(OCC)cc2)cc1 | inactive
10 | O=C(O)c1ccc(NC(=O)[C@H](Cc2ccc(O)cc2)NC(=O)c2ccccc2)cc1 | inactive
11 | COc1cc2c(cc1OC)[C@@H](Cc1cc(OC)c(OC)c(OC)c1)[N+](C)(CCCOC(=O)CC/C=C/CCC(=O)OCCC[N+]1(C)CCc3cc(OC)c(OC)cc3[C@H]1Cc1cc(OC)c(OC)c(OC)c1)CC2 (stereo partly drawn) | inactive
12 | F[Si-2](F)(F)(F)(F)F | inactive
13 | CC(C)CCC[C@@H](C)[C@H]1CC[C@H]2[C@@H]3CC=C4C[C@@H](O)CC[C@]4(C)[C@H]3CC[C@]12C | inactive
14 | N[C@H](CC(=O)O)C(=O)O | inactive
15 | Cc1c(Cl)cccc1Nc1ncccc1C(=O)O | inactive
16 | O=C(O)CCC/C=C\C[C@@H]1[C@@H](/C=C/[C@@H](O)COc2cccc(C(F)(F)F)c2)[C@H](O)C[C@@H]1O | inactive
17 | CN1C(=O)OC(C)(C)C1=O | inactive
18 | CCCCCCCCCCCC(=O)OCC(O)CO (stereo not drawn) | inactive
19 | O=C(O)[C@H]1C(=CCO)O[C@H]2CC(=O)N12 | inactive
20 | O=P(O)(O)O | inactive

Row | SMILES | Potency
21 | CC(=O)Nc1ccc(OC(=O)c2ccccc2O)cc1 | inactive
22 | CC1=CC(=O)NS(=O)(=O)O1 | inactive
23 | COC(=O)C(CN)c1c[nH]c2ccc(OC)cc12 (stereo not drawn) | inactive
24 | CCOC(=O)[C@@H](N)CS | inactive
25 | CCCCCCOC(=O)c1cccnc1 | inactive
26 | CCN(CC)CCOc1ccccc1OC | inactive
27 | CO/N=C(/C(=O)N[C@@H]1C(=O)N2C(C(=O)O)=C(COC(N)=O)CS[C@H]12)c1ccco1 | inactive
28 | ClC(Cl)Cl | inactive
29 | Nc1ncnc2c1ncn2[C@H]1CC[C@@H](CO)O1 | inactive
30 | CC1CCCCN1CCCOC(=O)c1ccccc1 (stereo not drawn) | inactive
31 | CC(=O)[C@H]1CC[C@H]2[C@@H]3C=CC4=CC(=O)CC[C@@]4(C)[C@H]3CC[C@]12C | inactive
32 | CC/C=C\C/C=C\C/C=C\CCCCCCCC(=O)O | inactive
33 | CCCCCCCCCCCCCCCCCCCCCC(=O)Nc1ccn([C@@H]2O[C@H](CO)[C@@H](O)[C@@H]2O)c(=O)n1 | inactive
34 | CN(Cc1ccccc1)Cc1ccccc1 | inactive
35 | CCCc1ccc(C(=O)O)cc1 | inactive
36 | C=CC(=O)O | inactive
37 | O=C(NNCNNC(=O)c1ccncc1)c1ccncc1 | inactive
38 | CN(C)c1ccc(C(=C2C=CC(=[N+](C)C)C=C2)c2c(O)c(S(=O)(=O)[O-])cc3cc(S(=O)(=O)O)ccc23)cc1 | inactive
39 | CC(C)(CO)[C@@H](O)C(=O)NCCC(=O)NCCSSCCNC(=O)CCNC(=O)[C@H](O)C(C)(C)CO | inactive

test system: CP203; assay: as above; conditions: P. falciparum in erythrocytes, SYBR Green DNA, 72 h; series mostly up to 28.7 µM
Summary of the method: as §1

Row | SMILES | Potency
40 | CC(C)[C@@H](N)C(=O)O | inactive
41 | C[C@H]1O[C@@H](O[C@H]2[C@@H](O)C[C@H](O[C@H]3[C@@H](O)C[C@H](O[C@H]4CC[C@@]5(C)[C@H](CC[C@@H]6[C@@H]5C[C@@H](O)[C@]5(C)[C@@H](C7=CC(=O)OC7)CC[C@]65O)C4)O[C@@H]3C)O[C@@H]2C)C[C@H](O)[C@@H]1O | inactive
42 | CC(=O)NCCCS(=O)(=O)O | inactive
43 | C=Cc1ccc(S(=O)(=O)O)cc1 | inactive
44 | CO | inactive
45 | O=C1[O][Bi][O]c2ccccc21 | inactive
46 | O=P(O)(O)CP(=O)(O)O | inactive
47 | O=C1c2ccccc2C(=O)C1c1ccc(F)cc1 | inactive
48 | CCOc1ccc(NC(=S)Nc2ccc(OCC)cc2)cc1 | inactive
49 | O=C(O)c1ccc(NC(=O)[C@H](Cc2ccc(O)cc2)NC(=O)c2ccccc2)cc1 | inactive
50 | COc1cc2c(cc1OC)[C@@H](Cc1cc(OC)c(OC)c(OC)c1)[N+](C)(CCCOC(=O)CC/C=C/CCC(=O)OCCC[N+]1(C)CCc3cc(OC)c(OC)cc3[C@H]1Cc1cc(OC)c(OC)c(OC)c1)CC2 (stereo partly drawn) | inactive
51 | F[Si-2](F)(F)(F)(F)F | inactive
52 | CC(C)CCC[C@@H](C)[C@H]1CC[C@H]2[C@@H]3CC=C4C[C@@H](O)CC[C@]4(C)[C@H]3CC[C@]12C | inactive
53 | N[C@H](CC(=O)O)C(=O)O | inactive
54 | Cc1c(Cl)cccc1Nc1ncccc1C(=O)O | inactive
55 | O=C(O)CCC/C=C\C[C@@H]1[C@@H](/C=C/[C@@H](O)COc2cccc(C(F)(F)F)c2)[C@H](O)C[C@@H]1O | inactive
56 | CN1C(=O)OC(C)(C)C1=O | inactive
57 | CCCCCCCCCCCC(=O)OCC(O)CO (stereo not drawn) | inactive
58 | O=C(O)[C@H]1C(=CCO)O[C@H]2CC(=O)N12 | inactive
59 | O=P(O)(O)O | inactive

Row | SMILES | Potency
60 | CC(=O)Nc1ccc(OC(=O)c2ccccc2O)cc1 | inactive
61 | CC1=CC(=O)NS(=O)(=O)O1 | inactive
62 | COC(=O)C(CN)c1c[nH]c2ccc(OC)cc12 (stereo not drawn) | inactive
63 | CCOC(=O)[C@@H](N)CS | inactive
64 | CCCCCCOC(=O)c1cccnc1 | inactive
65 | CCN(CC)CCOc1ccccc1OC | inactive
66 | CO/N=C(/C(=O)N[C@@H]1C(=O)N2C(C(=O)O)=C(COC(N)=O)CS[C@H]12)c1ccco1 | inactive
67 | ClC(Cl)Cl | inactive
68 | Nc1ncnc2c1ncn2[C@H]1CC[C@@H](CO)O1 | inactive
69 | CC1CCCCN1CCCOC(=O)c1ccccc1 (stereo not drawn) | inactive
70 | CC(=O)[C@H]1CC[C@H]2[C@@H]3C=CC4=CC(=O)CC[C@@]4(C)[C@H]3CC[C@]12C | inactive
71 | CC/C=C\C/C=C\C/C=C\CCCCCCCC(=O)O | inactive
72 | CCCCCCCCCCCCCCCCCCCCCC(=O)Nc1ccn([C@@H]2O[C@H](CO)[C@@H](O)[C@@H]2O)c(=O)n1 | inactive
73 | CN(Cc1ccccc1)Cc1ccccc1 | inactive
74 | CCCc1ccc(C(=O)O)cc1 | inactive
75 | C=CC(=O)O | inactive
76 | O=C(NNCNNC(=O)c1ccncc1)c1ccncc1 | inactive
77 | CN(C)c1ccc(C(=C2C=CC(=[N+](C)C)C=C2)c2c(O)c(S(=O)(=O)[O-])cc3cc(S(=O)(=O)O)ccc23)cc1 | inactive
78 | CC(C)(CO)[C@@H](O)C(=O)NCCC(=O)NCCSSCCNC(=O)CCNC(=O)[C@H](O)C(C)(C)CO | inactive

Reference: PubChem BioAssay (NCATS)
